TrxR1 inh: qHTS Assay for Inhibitors of Mammalian Selenoprotein Thioredoxin Reductase 1 (TrxR1): qHTS; recombinant rTrxR1, NADPH fluorescence consumption, selenite substrate; Potency, µM (titrated, usually from 114 µM), for the others: at the top dose activity change, negative = inhibition, hits mostly inhibitors; actives 1% (n = 390,000); further: nearly all actives have a fitted effect of over 65% in size
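Rat TrxR1 (90 nM in the dispensed reagent) was pre-reduced with 400 uM NADPH for 5 min at room temperature, then incubated with compound for 15 min. After 400 uM selenite was added, NADPH fluorescence (Ex 340/Em 450 nm) was followed for 8 min.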
Sfp inh: qHTS Assay for Inhibitors of Bacillus subtilis Sfp phosphopantetheinyl transferase (PPTase). 4'-phosphopantetheinyl transferase ffp (Bacillus subtilis), Q9F4F7. Biochemical Sfp PPTase activity, qHTS. Potency, µM, for the others: largest response in the series, negative = inhibition, actives largely listed as inhibitors. actives 3.5% (n = 310,000). AID 1490, 2009;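 further: the enzyme is Sfp with the accession as filed and its product quenches rhodamine fluorescence; 0% = enzyme reaction without inhibitor and -100% = no enzyme wells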
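Sfp 15 nM + cpd, 15 min RT; start w/ rhodamine-CoA 5 uM, BHQ-2-YbbR 12.5 uM (final); 50 mM Hepes pH 7.6, 10 mM MgCl2, 0.01% NP-40, 0.01% BSA; read 525/598 nm at 0 and 30 min.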
VDR inh: Inhibitors of the vitamin D receptor (VDR): qHTS. VDR-SRC2-3 peptide fluorescence polarization, 2 h. Potency, µM, without a hit: max response, negative = inhibition, usual class: inhibitors. actives 0.93% (n = 400,000)
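Two reagent solutions held at 4 deg C in the dark were dispensed, compounds pinned at 23 nl, and the mixture incubated 2 h at room temperature. Read-out: fluorescence polarization of VDR–SRC2-3 peptide binding.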
TrxR1 substrate: qHTS Assay for Substrates of Mammalian Selenoprotein Thioredoxin Reductase 1 (TrxR1): qHTS | Potency, µM (series often up to 114 µM), without a hit: at the top dose activity change, negative = substrate turnover | purified TrxR1 substrate turnover, NADPH consumption readout | actives 0.01% (n = 390,000) | Thioredoxin reductase 1, cytoplasmic (Rattus norvegicus), O89049; further: nearly all actives have a fitted effect of over 50% in size
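Rat TrxR1, dispensed at 90 nM, was prereduced with 400 uM NADPH (final) for 5 min at ~22 deg C, then incubated with compound 15 min before 400 uM selenite. A first-read NADPH fluorescence drop versus no-compound background flagged substrates.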
GLS inh: qHTS for Inhibitors of Glutaminase (GLS); GLS enzymatic activity, qHTS titration; Glutaminase kidney isoform, mitochondrial (Homo sapiens), O94925; actives 0.21% (n = 410,000); Potency, µM (series often up to 45.5 µM), for inactives: at the highest dose activity change, negative = inhibition, most hits filed as inhibitors
Target sequence (O94925 whole entry, looked up, canonical isoform): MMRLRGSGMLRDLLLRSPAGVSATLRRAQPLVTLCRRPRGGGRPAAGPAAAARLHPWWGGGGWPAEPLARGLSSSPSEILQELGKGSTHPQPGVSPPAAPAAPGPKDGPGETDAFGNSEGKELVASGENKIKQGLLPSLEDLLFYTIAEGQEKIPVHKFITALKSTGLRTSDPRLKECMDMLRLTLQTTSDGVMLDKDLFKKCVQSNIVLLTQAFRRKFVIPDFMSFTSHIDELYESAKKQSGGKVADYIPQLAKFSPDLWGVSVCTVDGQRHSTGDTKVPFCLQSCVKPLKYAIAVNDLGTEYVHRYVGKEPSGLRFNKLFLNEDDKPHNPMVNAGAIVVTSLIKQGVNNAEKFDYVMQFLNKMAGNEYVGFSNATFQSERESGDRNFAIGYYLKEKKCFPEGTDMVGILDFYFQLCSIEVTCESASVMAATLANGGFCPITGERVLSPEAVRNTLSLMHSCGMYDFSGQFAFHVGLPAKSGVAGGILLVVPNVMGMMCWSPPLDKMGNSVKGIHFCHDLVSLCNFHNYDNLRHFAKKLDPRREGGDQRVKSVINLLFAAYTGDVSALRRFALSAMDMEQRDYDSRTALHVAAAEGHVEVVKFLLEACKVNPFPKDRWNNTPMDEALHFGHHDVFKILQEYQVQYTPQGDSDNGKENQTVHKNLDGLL
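Enzyme dispensed in phosphate buffer (45 mM, pH 8.2, 0.02% Tween-20), compounds pinned in, then 1 mM L-glutamine solution and the glutamate oxidase–HRP–Amplex Red mix added; fluorescence read immediately and again after 30 min at room temperature.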
KAT2A inh: qHTS Assay for Inhibitors of GCN5L2; Potency, µM (highest dose often 58.9 µM), for the others: top-dose activity change, negative = inhibition, hits mostly inhibitors; Histone acetyltransferase KAT2A (Homo sapiens), Q92830; actives 0.21% (n = 390,000); GCN5L2 HAT assay, ThioGlo1 CoA-SH fluorescence; AID 504327, 2011
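ThioGlo1-coupled HAT assay: 20nM GCN5L2, 70uM acetyl-CoA, 75uM H3(1-25) peptide, pH 7.5. Fluorescence read at 340/540nm at start and after 20 min at room temperature.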
* hit, by the source's call; ? = inconclusive; . = not tested or not shown; ! = repeats disagree; [ ] = another dose, or the depositor's remark. In the library only some 3.8% were active in any assay of this set; here they are far more common. The call rests on the fitted dose curve; in most records, active means well fitted curve in the direction sought with a large enough effect; inconclusive means small, poorly fitted or top-dose-only effect, or another doubt; inactive means no such curve, though single readings can be large; an effect the other way counts as inactive or inconclusive. Unless noted, on the % scale 0 is the no-effect control and ±100 the full control effect; potency means the concentration at half of the fitted maximal effect.

SMILES	TrxR1 inh	Sfp inh	VDR inh	TrxR1 substrate	GLS inh	KAT2A inh
CC(NC(=O)c1ccc(F)cc1F)C1CC2CCC1C2 (stereo not drawn)	9%	-20%	17%	-2%	4%	-8%
Cc1cc(C(=O)Nc2nc(-c3ccccn3)cs2)ccc1[N+](=O)[O-]	17%[57.1 µM]	8%	-4%	3%[57.1 µM]	-5%	-5%
Cc1ccc2cc(CCl)c(Cl)nc2c1	45µM*	-1%	9%	0%	-7%	-10%
COc1ccc(C[C@](C)(N)C(=O)O)cc1OC	-2%	.	9%	5%	50%	-12%
COc1ccc(/C=C/C(=O)c2ccc(Cl)s2)cc1O	-35%	-2%	79µM*	-7%	26%	-6%
C/C(=N\NC(=O)c1ccccn1)c1ccc(Cl)cc1	2%[57.1 µM]	89µM*	8%	-1%[57.1 µM]	0%	1%
Cn1cccc1/C=N/NC(N)=S	-13%	56µM*	-11%	-9%	12%	-4%
O=C(O)c1ccnc(C(=O)O)c1	15%	35µM*	10%	-1%	-2%	5%
CC(C)c1ccc(N2C(=O)CC(Sc3ncn[nH]3)C2=O)cc1 (stereo not drawn)	?	56µM*	19%	-20%[11.4 µM]	-3%	0%
COc1ccc(NC(=O)C(CCSC)N2C(=O)c3ccccc3C2=O)cc1 (stereo not drawn)	-4%	50µM*	-10%	-6%	11%	-1%
CC1CC(C)(C)NC(=S)S1 (stereo not drawn)	-2%	50µM*	5%	0%	-9%	-5%
Cn1c(O)c(/C=C2\C=NN=C2c2ccccc2)sc1=S	33%	-20%	-11%	0%	-1%	-9%
CCCCc1nnc(NC(=O)CN2C(=O)c3ccccc3C2=O)s1	12%	-8%	-15%	2%	-10%	3%
COC(=O)c1ccccc1NC(=O)NCc1ccc2c(c1)OCO2	5%	-4%	2%	4%	11%	.
COc1ccccc1N1CCN(CC(O)COc2ccc3c(C)cc(=O)oc3c2)CC1 (stereo not drawn)	-19%	17%	5%	20%	18%	-1%
Cc1ccc(S(=O)(=O)N/N=C/c2ccccc2O)cc1[N+](=O)[O-]	10%[57.1 µM]	10%	-4%	6%[57.1 µM]	5%	-24%
Cc1cccc(N2C(S)=C(C#N)C(=O)NC2c2cccs2)c1 (stereo not drawn)	-10%	32µM*	50µM*	-1%	-2%	1%
Cc1ccc(CNC(=O)c2ccc(NS(=O)(=O)c3c(C)noc3C)cc2)cc1	-6%	11%	3%	-7%	0%	-17%
COc1cc(/C=N/Nc2nc(-c3ccc(S(=O)(=O)N(C)C)cc3)cs2)ccc1O	-20%	79µM*	-19%	-3%	12%	-6%
COc1ccc(-c2onc(C)c2C)cc1S(=O)(=O)NCCc1ccco1	7%	5%	-1%	6%	1%	-6%
CCCCCCCCOc1ccccc1C(=O)Nc1ccc(C(=O)OCC[N+](C)(CC)CC)cc1	.	40µM*	?	.	11%	8%
N#CC(C#N)=Cc1ccc(NC(=O)c2ccc(Br)cc2)cc1	13µM*	?	?	4%	-5%	-3%
COc1cc(NC(=O)c2cc(-c3cccnc3)nc3ccc(C)cc23)c(OC)cc1Cl	.	11%	.	.	.	-4%
COC/C=C/C1=CC2=CC(=O)C(C)(OC(=O)c3cnc4ccccc4n3)C(=O)C2=CN1c1ccccc1 (stereo not drawn)	?	15%	-29%	-7%	-16%	-13%
CC(=C1C(=O)c2ccccc2C1=O)N1CCN(C/C=C/c2ccccc2)CC1	?	56µM*	?	-11%	-7%	0%
SMILES	TrxR1 inh	Sfp inh	VDR inh	TrxR1 substrate	GLS inh	KAT2A inh
CCCCOC(=O)c1ccc(Nc2ncnc3nc[nH]c23)cc1	18%	0%	?	6%	-4%	1%
COc1cc(/C=C2/S/C(=N/S(=O)(=O)c3ccccc3)NC2=O)c([N+](=O)[O-])cc1OC	-15%[57.1 µM]	79µM*	-8%	-11%[57.1 µM]	94%	-23%
Cc1ccc(C)c(N2CCN(S(=O)(=O)c3ccc4[nH]c5c(c4c3)CCCC5)CC2)c1	24%	.	10%	6%	-2%	-13%
CC1(C)Cc2c(sc(NC(=O)/C=C/C(=O)O)c2C#N)CO1	-23%	-11%	-16%	-6%	1%	-4%
O=C(c1ccccc1)N1N=C(C(F)(F)F)CC1(O)c1ccccc1 (stereo not drawn)	9%	5%	-10%	-6%	3%	-7%
Cc1ccc(NC(=O)/C(=C\c2ccc([N+](=O)[O-])cc2)NC(=O)c2ccccc2)cc1	6%[57.1 µM]	17%	-3%	-8%	-4%	-6%
S=C(Nc1ccccn1)NC1CCCC1	-11%	45µM*	-28%	1%	3%	13%
Cc1cccc(C)c1NC(=O)CN(C)C(=O)c1ccccc1SCC(=O)N1CCCC1	4%	.	14%	-5%[57.1 µM]	1%	-2%
O/N=C/c1cccn1-c1ccc(O)cc1	2%[57.1 µM]	6%	-13%	-1%[57.1 µM]	18%	-6%
COc1cc(C(=S)N2CCCC2)cc(OC)c1OS(=O)(=O)c1ccc(NC(C)=O)cc1	-23%	35µM*	?	-12%	-2%	3%
NC(=O)CSc1nnc(-c2cnccn2)n1Cc1ccco1	-18%	3%	9%	11%	-1%	-6%
COCC(C)N=C1NN=C(c2cc(C)n(Cc3ccccc3Cl)c2C)CS1 (stereo not drawn)	-8%	-20%	-7%	-9%	7%	4%
O=C1NN(c2ccccc2)C(=O)/C1=C\c1coc2ccc(O)cc2c1=O	?	79µM*	22µM*	-8%	-26%	-2%
Cc1ccccc1Nc1nn2c(=O)c3ccccc3nc2s1	-3%	11%	-11%	-4%	-3%	?
Cc1[nH]n(-c2ccccc2)c(=O)c1C(C[N+](=O)[O-])c1ccc(Br)cc1 (stereo not drawn)	?	-24%	?	9%[57.1 µM]	34%	3%
O=S(=O)(Nc1cccc2cccnc12)c1ccccc1O	.	12%	.	.	.	.
CCC1CCC(C(=O)NNC(=O)c2cc(-c3ccco3)[nH]n2)CC1 (stereo not drawn)	17%[57.1 µM]	45µM*	5%	3%[57.1 µM]	-1%	-4%
CCn1cc(C(=O)NC2CCCC2)c(=O)c2cc(S(=O)(=O)N3CCOCC3)ccc21	9%	.	7%	-3%	0%	.

High-throughput results deposited in PubChem BioAssay by National Center for Advancing Translational Sciences (NCATS).
